In all, about 5,500 compounds went through this assay and about 2,000 (36%) were called active. Not shown: some 18% with an inconclusive outcome. No stated cut-off is given here; in the data, active means normalized growth mostly below about 0.91 (no sharp cut-off); inconclusive means no clear call, values can overlap the other calls; inactive means mostly above about 0.92. This is one part of the list.
Assay: chemical genetic growth profiling, strain panel (AID 1159580);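 further: tested at 20 µM; growth read once vehicle control cultures reached saturation at 30 °C; 1 = growth at the plate median or of vehicle wells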
Details: growth OD

Measured: normalized growth

O=c1cc(-c2ccc(O)cc2)oc2cc(O[C@@H]3O[C@H](CO)[C@@H](O)[C@H](O)[C@H]3O)cc(O)c12
inactive: S. cerevisiae deletion strains, locus YJR075W, strain HOC1, stronger effect = lower value 0.993 | S. cerevisiae deletion strains, locus YKL009W, strain mrt4, stronger effect = lower value 0.936 | S. cerevisiae deletion strains, locus YKL068W, stronger effect = lower value 0.989 | S. cerevisiae deletion strains, locus YKL085W, strain MDH1 (second series), stronger effect = lower value 0.974 | S. cerevisiae deletion strains, locus YKL085W, strain MDH1, stronger effect = lower value 0.974 | S. cerevisiae deletion strains, locus YKL160W, strain elf1, stronger effect = lower value 0.985 | S. cerevisiae deletion strains, locus YKR001C, strain vps1, stronger effect = lower value 0.958 | S. cerevisiae deletion strains, locus YKR026C, strain gcn3, stronger effect = lower value 1.01 | S. cerevisiae deletion strains, locus YKR091W, strain srl3, stronger effect = lower value 1 | S. cerevisiae deletion strains, locus YLL001W, strain dnm1, stronger effect = lower value 1.01 | S. cerevisiae deletion strains, locus YLL026W, stronger effect = lower value 1.01 | S. cerevisiae deletion strains, locus YLL041C, strain sdh2, stronger effect = lower value 1 | S. cerevisiae deletion strains, locus YLR027C, strain aat2, stronger effect = lower value 0.997 | S. cerevisiae deletion strains, locus YLR039C, strain RIC1, stronger effect = lower value 0.996 | S. cerevisiae deletion strains, locus YLR058C, strain SHM2, stronger effect = lower value 0.989 | S. cerevisiae deletion strains, locus YLR102C, strain apc9, stronger effect = lower value 0.968 | S. cerevisiae deletion strains, locus YLR113W, strain HOG1, stronger effect = lower value 1.03 | S. cerevisiae deletion strains, locus YLR221C, strain rsa3, stronger effect = lower value 1.04 | S. cerevisiae deletion strains, locus YLR258W, strain gsy2, stronger effect = lower value 0.996 | S. cerevisiae deletion strains, locus YLR262C, strain YPT6 (second series), stronger effect = lower value 1.02 | S. cerevisiae deletion strains, locus YLR262C, strain YPT6, stronger effect = lower value 0.971 | S. cerevisiae deletion strains, locus YLR268W, strain sec22, stronger effect = lower value 0.963 | S. cerevisiae deletion strains, locus YLR320W, strain mms22, stronger effect = lower value 1.05 | S. cerevisiae deletion strains, locus YLR330W, strain CHS5, stronger effect = lower value 0.985 | S. cerevisiae deletion strains, locus YLR342W, strain FKS1 (second series), stronger effect = lower value 0.98 | S. cerevisiae deletion strains, locus YLR342W, strain FKS1, stronger effect = lower value 1.01 | S. cerevisiae deletion strains, locus YLR357W, strain rsc2, stronger effect = lower value 1.01 | S. cerevisiae deletion strains, locus YLR370C, strain arc18, stronger effect = lower value 0.976 | S. cerevisiae deletion strains, locus YLR371W, strain rom2, stronger effect = lower value 0.964 | S. cerevisiae deletion strains, locus YLR384C, strain iki3, stronger effect = lower value 1.01 | S. cerevisiae deletion strains, locus YLR418C, strain cdc73, stronger effect = lower value 0.964 | S. cerevisiae deletion strains, locus YML016C, strain PPZ1, stronger effect = lower value 0.988 | S. cerevisiae deletion strains, locus YML032C, strain rad52, stronger effect = lower value 0.973 | S. cerevisiae deletion strains, locus YML120C, strain ndi1, stronger effect = lower value 0.986 | S. cerevisiae deletion strains, locus YML124C, strain tub3, stronger effect = lower value 0.983 | S. cerevisiae deletion strains, locus YMR058W, strain fet3, stronger effect = lower value 1.02 | S. cerevisiae deletion strains, locus YMR078C, strain ctf18, stronger effect = lower value 1.01 | S. cerevisiae deletion strains, locus YMR125W, strain sto1, stronger effect = lower value 0.968 | S. cerevisiae deletion strains, locus YMR129W, stronger effect = lower value 1 | S. cerevisiae deletion strains, locus YMR205C, strain PFK2, stronger effect = lower value 1.01 | S. cerevisiae deletion strains, locus YMR223W, strain ubp8, stronger effect = lower value 1.01 | S. cerevisiae deletion strains, locus YMR231W, strain pep5, stronger effect = lower value 1 | S. cerevisiae deletion strains, locus YMR307W, strain GAS1, stronger effect = lower value 1.02 | S. cerevisiae deletion strains, locus YNL067W, strain RPL9B, stronger effect = lower value 1.01 | S. cerevisiae deletion strains, locus YNL071W, strain lat1, stronger effect = lower value 0.995 | S. cerevisiae deletion strains, locus YNL153C, strain GIM3, stronger effect = lower value 1 | S. cerevisiae deletion strains, locus YNL183C, strain NPR1, stronger effect = lower value 0.975 | S. cerevisiae deletion strains, locus YNL209W, strain ssb2, stronger effect = lower value 0.994 | S. cerevisiae deletion strains, locus YNL233W, strain BNI4, stronger effect = lower value 0.987 | S. cerevisiae deletion strains, locus YNL248C, strain rpa49, stronger effect = lower value 1.08 | S. cerevisiae deletion strains, locus YNL250W, strain rad50, stronger effect = lower value 0.98 | S. cerevisiae deletion strains, locus YNL271C, strain bni1, stronger effect = lower value 0.975 | S. cerevisiae deletion strains, locus YNL298W, strain CLA4, stronger effect = lower value 0.98 | S. cerevisiae deletion strains, locus YNL307C, strain MCK1, stronger effect = lower value 0.973 | S. cerevisiae deletion strains, locus YNL322C, strain KRE1 (second series), stronger effect = lower value 0.993 | S. cerevisiae deletion strains, locus YNL322C, strain KRE1, stronger effect = lower value 0.987 | S. cerevisiae deletion strains, locus YNR049C, strain mso1, stronger effect = lower value 1.03 | S. cerevisiae deletion strains, locus YNR052C, strain pop2, stronger effect = lower value 0.997 | S. cerevisiae deletion strains, locus YOL012C, strain htz1 0.98 | S. cerevisiae deletion strains, locus YOL147C, strain pex11, stronger effect = lower value 0.978 | S. cerevisiae deletion strains, locus YOR001W, strain rrp6, stronger effect = lower value 1.04 | S. cerevisiae deletion strains, locus YOR061W, strain CKA2, stronger effect = lower value 0.979 | S. cerevisiae deletion strains, locus YOR069W, strain VPS5, stronger effect = lower value 0.978 | S. cerevisiae deletion strains, locus YOR070C, strain gyp1, stronger effect = lower value 1.02 | S. cerevisiae deletion strains, locus YOR080W, strain dia2, stronger effect = lower value 1.01 | S. cerevisiae deletion strains, locus YOR083W, strain WHI5, stronger effect = lower value 0.974 | S. cerevisiae deletion strains, locus YOR106W, strain vam3, stronger effect = lower value 0.966 | S. cerevisiae deletion strains, locus YOR136W, strain idh2, stronger effect = lower value 0.958 | S. cerevisiae deletion strains, locus YOR144C, strain elg1, stronger effect = lower value 0.98 | S. cerevisiae deletion strains, locus YOR184W, strain ser1, stronger effect = lower value 1 | S. cerevisiae deletion strains, locus YOR231W, strain MKK1, stronger effect = lower value 1.05 | S. cerevisiae deletion strains, locus YOR265W, strain rbl2, stronger effect = lower value 1.01 | S. cerevisiae deletion strains, locus YOR270C, strain vph1, stronger effect = lower value 1.06 | S. cerevisiae deletion strains, locus YOR290C, strain snf2, stronger effect = lower value 0.961 | S. cerevisiae deletion strains, locus YOR316C, strain cot1, stronger effect = lower value 0.969 | S. cerevisiae deletion strains, locus YPL051W, strain arl3, stronger effect = lower value 1.03 | S. cerevisiae deletion strains, locus YPL078C, strain atp4, stronger effect = lower value 0.968 | S. cerevisiae deletion strains, locus YPL106C, strain sse1, stronger effect = lower value 1 | S. cerevisiae deletion strains, locus YPL240C, strain hsp82, stronger effect = lower value 1.01 | S. cerevisiae deletion strains, locus YPL241C, strain CIN2, stronger effect = lower value 0.994 | S. cerevisiae deletion strains, locus YPL256C, strain CLN2, stronger effect = lower value 1 | S. cerevisiae deletion strains, locus YPR119W, strain clb2, stronger effect = lower value 0.989 | S. cerevisiae deletion strains, locus YPR141C, strain kar3, stronger effect = lower value 0.968 | S. cerevisiae deletion strains, locus YPR163C, strain tif3, stronger effect = lower value 0.982 | S. cerevisiae deletion strains, locus YPR167C, strain met16, stronger effect = lower value 0.979 | S. cerevisiae deletion strains, strain wtn01, stronger effect = lower value 0.955 | S. cerevisiae strains, strain wild type, stronger effect = lower value 0.993

— PubChem BioAssay AID1159580 (chemical genetic matrix, 2015)
